# Shown are actives, neighbours in structure and some others; about 19% of the full set was active somewhere.
# HepG2 viability – qHTS for Inhibitors of TGF-b: Cytotox Counterscreen. HepG2 CAGA-GFP viability, ATP luminescence, 18 h. Potency, µM (highest dose often 46.1 µM), hits mostly cytotoxic. hit rate 0.76% among 410,000. AID 588856, 2011
#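 HepG2 CAGA-GFP cells (1000/well, DMEM with 1% FBS) received compound, then TGF-beta at 500 pg/mL final, and were incubated 18 hours at 37 degrees C. Viability was read by CellTiter-Glo luminescence. Media-only wells were set as complete cell-killing and DMSO as no toxicity.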
# TGFb SMAD3 inh – qHTS for Inhibitors of TGF-b | HepG2 CAGA-GFP TGF-b/SMAD3 reporter, GFP fluorescence, 18 h; TGF-beta stimulated, 500 pg/mL final | hit rate 1.2% among 410,000 | Potency, µM (titrated, usually from 46.1 µM), usual class: inhibitors; note: nearly all actives have a fitted effect of over 65% in size
#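 First, reporter cells (HEPG2 CAGA-GFP) rested 2 h at 37 degrees C. Next, compounds were pinned in and TGF-beta added to 500 pg/mL final. After 18 h, GFP was imaged per cell and summed per well.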
# IL1B secr inh – qHTS for Inhibitors of Inflammasome Signaling: IL-1-beta AlphaLISA Primary Screen; THP-1 LPS/ATP IL-1B secretion, AlphaLISA, 16 h; active compounds read low; activity change, % at 57.5 µM; hit rate 4.7% among 360,000; AID 743279, 2014; in the data active = activity change below about -50%; inconclusive = mostly about -30% to -49%
#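 Secreted IL-1B measured by AlphaLISA bead assay after 16 h compound exposure of THP-1 cells; compounds (final up to 57.5 uM) added 1 h before LPS (250 ng/mL) and ATP (1.25 mM) stimulation; lower signal means less secretion.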
# TDP1 cell CPT – qHTS for Inhibitors of human tyrosyl-DNA phosphodiesterase 1 (TDP1): qHTS in cells in presence of CPT | hit rate 12% among 420,000 | chicken DT40 Tdp1-/-;hTDP1 cells + 20 nM CPT, ATP luminescence, 48 h | Potency, µM (doses to about 46.2 µM), usual class: inhibitors; note: nearly all actives have a fitted effect of over 55% in size
#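 Chicken DT40 Tdp1-/- cells complemented with human TDP1, 400 cells/well, exposed to compounds plus 20 nM camptothecin for at least 48 h at 37 C; viability read as ATP content by CellTiter-Glo luminescence.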
# DT40 TDP1 no CPT – qHTS for Inhibitors of human tyrosyl-DNA phosphodiesterase 1 (TDP1): qHTS in cells in absence of CPT. AID 686978, 2013. hit rate 15% among 420,000. DT40 Tdp1-/- hTDP1 cells, no CPT, ATP luminescence, 48 h. Potency, µM (titrated, usually from 46.2 µM), usual class: inhibitors; note: nearly all actives have a fitted effect of over 55% in size
#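 No-CPT arm: Tdp1-/-;hTDP1 DT40 cells (400/well) plus compounds, incubated ≥48 hr at 37 °C. Readout CellTiter-Glo luminescence.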
# TDP1 inh – qHTS Assay for Inhibitors of Tyrosyl-DNA Phosphodiesterase (TDP1); Tyrosyl-DNA phosphodiesterase 1 (Homo sapiens), Q9NUW8; recombinant TDP1, AlphaScreen DNA substrate cleavage; hit rate 0.28% among 350,000; Potency, µM (titrated, usually from 130 µM), usual class: inhibitors; note: nearly all actives have a fitted effect of over 40% in size
# Target sequence (Q9NUW8 whole entry, looked up): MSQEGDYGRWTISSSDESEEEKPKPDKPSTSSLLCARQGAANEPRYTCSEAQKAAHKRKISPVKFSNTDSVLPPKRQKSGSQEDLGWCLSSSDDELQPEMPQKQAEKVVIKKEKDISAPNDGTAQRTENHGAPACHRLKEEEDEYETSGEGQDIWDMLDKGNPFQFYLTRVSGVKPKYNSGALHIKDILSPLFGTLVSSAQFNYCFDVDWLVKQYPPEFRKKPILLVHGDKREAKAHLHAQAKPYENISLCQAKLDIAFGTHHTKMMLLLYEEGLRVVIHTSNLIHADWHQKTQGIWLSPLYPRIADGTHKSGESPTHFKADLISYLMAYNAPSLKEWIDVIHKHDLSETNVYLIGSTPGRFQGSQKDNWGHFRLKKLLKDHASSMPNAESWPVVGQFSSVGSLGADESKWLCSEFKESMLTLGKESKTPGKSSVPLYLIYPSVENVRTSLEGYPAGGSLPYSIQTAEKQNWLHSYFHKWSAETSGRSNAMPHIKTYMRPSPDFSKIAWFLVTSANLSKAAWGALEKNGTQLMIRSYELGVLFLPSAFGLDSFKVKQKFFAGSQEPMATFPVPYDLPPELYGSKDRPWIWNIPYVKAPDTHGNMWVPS
#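 Compounds were preincubated with Tdp1 (1 nM final) for 15 min at room temperature before substrate (15 nM final) started a 5 min reaction; beads (10 ug/ml final) were then added for 10 min before AlphaScreen detection.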
# Numbers stand for hits; – = inactive; ? = inconclusive; · = no result shown; ! = a repeat was not active; [ ] = another dose, or the depositor's remark. Unless noted, calls come from the whole dose curve; as a rule, active = well fitted curve in the direction sought with a large enough effect; inconclusive = small, poorly fitted or top-dose-only effect, or another doubt; inactive = no such curve, though single readings can be large; an effect the other way counts as inactive or inconclusive.
SMILES,HepG2 viability,TGFb SMAD3 inh,IL1B secr inh,TDP1 cell CPT,DT40 TDP1 no CPT,TDP1 inh
O=C(COc1ccc(Cl)cc1)OCc1cc(=O)n2nc(C3CCCCC3)sc2n1,–,–,·,–,–,–
Cc1nn(-c2ccccn2)c2c1-c1nc(N3CCOCC3)ncc1CC2,–,?,–,18.4µM,23.1µM,–
Cc1ccc(Cl)cc1NC(=O)C(NS(=O)(=O)c1cccc2nsnc12)c1ccccc1 (stereo not given),–,?,·,?,?,–
C(=N\n1cnnc1)/c1ccccn1,–,–,–,–,–,–
CC1C(=O)N(Cc2cn(Cc3ccco3)nn2)CCS(=O)(=O)N1Cc1ccc(-c2cccc(N(C)C)c2)cc1 (stereo not given),–,–,–,25.9µM,16.4µM,·
Cc1cccc(OC(C)C(=O)Nc2ccccc2C(=O)N2CCCCC2)c1 (stereo not given),–,–,–,?,13µM,–
CN1C[C@@H]2C(c3ccc(Cl)nc3)C3(c4cccnc4)CC2(C3)[C@H]1c1ccccc1 (stereo not given in full),–,?,–,–,–,–
COc1ccc(NC(=O)CCS(=O)(=O)c2cc3c4c(c2)CCN4C(=O)CC3)c(OC)c1,–,–,·,–,–,–
CCN(Cc1ccc(NC(C)=O)cc1)CC1CCCN(CCc2cccc(OC)c2)C1 (stereo not given),–,–,–,?,21µM,·
COc1cnc(-c2ccccn2)nc1Sc1ccccc1,–,–,–,1.46µM,1.03µM,–
Cn1c(=O)c2c(-c3ccccc3)n(-c3cc([N+](=O)[O-])ccc3N)cc2n(C)c1=O,–,–,–,?,?,·
Cc1ccc(-c2noc(C3CCCN(C(=O)c4cccc(F)c4)C3)n2)cc1 (stereo not given),–,?,–,?,29µM,–
O=c1[nH]c(Cc2ccccn2)nc2scc(-c3ccc(Cl)cc3)c12,–,–,–,?,–,–
CCOc1ccccc1NS(=O)(=O)c1c(-c2ccc(C)cc2)csc1C(=O)OC,–,?,·,?,16.4µM,–
Cc1ccc(Cn2c(=O)n(-c3cccc(C(F)(F)F)c3)c(=O)c3c(C)c(C)sc32)c(C)c1,–,–,·,?,?,–
COc1cc(/C=C/C(=O)c2cccs2)cc(OC)c1OC,·,·,·,3.8µM,1.5µM,–
Cc1ccc(NC(=O)CNC(=O)Cn2c(C)cc3ccccc3c2=O)cc1F,–,–,·,–,–,–
COc1cccc(C(NC(C)=O)c2nc(-c3ccc4ccccc4c3)cs2)c1 (stereo not given),–,?,–,18µM,?,·
NC(=O)c1nn(-c2ccccc2)nc1NC(=O)CSc1nnnn1-c1ccc(Cl)cc1,–,–,–,?,16µM,–
CC1=C(C(=O)N(C)C)CC(CC(=O)NCc2cccs2)C(=O)N1CCC1=CCCCC1 (stereo not given),–,–,–,–,?,·
COc1ccc(N2C(=O)C(CC(=O)Nc3ccccc3)N(CCC3=CCCCC3)C2=O)cc1 (stereo not given),–,–,·,21µM,18µM,–
O=C(NNc1nc2cc3c(cc2s1)OCO3)c1ccccc1,–,–,–,–,?,–
Cc1ccc(OCC(=O)Nc2cc(C(=O)O)cc(C(=O)O)c2)cc1C,–,–,–,6.5µM,?,–
CCOc1ccc(N2CC(C(=O)Nc3ccc(S(=O)(=O)N4CCOCC4)cc3)CC2=O)cc1 (stereo not given),–,–,–,–,–,–
O=C(C1CCC(Cn2c(=O)c3sccc3n(Cc3ccccc3)c2=O)CC1)N1CCOCC1 (stereo not given),–,–,·,?,?,–
SMILES,HepG2 viability,TGFb SMAD3 inh,IL1B secr inh,TDP1 cell CPT,DT40 TDP1 no CPT,TDP1 inh
CC1=CC(=O)C(C(C)C)=CC1=NC(=O)c1ccc(C)cc1,–,–,–,2.3µM,2.1µM,–
Cc1ccc(NC(=O)c2cc3c(s2)CCC3)cc1S(=O)(=O)N1CCOCC1,–,–,?,?,?,–
CCOc1ccccc1N1CC(C(=O)Nc2ccc(S(=O)(=O)N3CCCCC3)cc2)CC1=O (stereo not given),–,–,–,13µM,13µM,–
OC(COc1cccc2ccccc12)CN1CCN(c2ccccc2Cl)CC1 (stereo not given),–,–,–,18µM,?,–
Nc1c(C(=O)NCCN2CCOCC2)c2nc3ccccc3nc2n1-c1cccc(F)c1,–,?,-62.7,?,?,–
CCC(C)NC(=O)CCCc1nnc2n(CC(C)C)c(=O)c3sccc3n12 (stereo not given),–,–,·,–,–,–
COc1nn(-c2ccccc2)c(=O)c(Cl)c1Cl,14.1µM,14.1µM,-96.1,5.17µM,4.61µM,·
Cc1cccc(NC(=O)CSc2ccc(-c3cccs3)nn2)c1C,–,–,–,–,–,–
COc1ccc(C2C=C3CNS(=O)(=O)C3CC2OC(=O)c2ccc(Cl)cc2)cc1 (stereo not given),–,?,·,·,·,–
C=C(C)Cn1c(SCC(=O)Nc2cccc(C)c2)nc2sc3c(c2c1=O)CCCC3,–,–,·,9.2µM,13µM,·
CCNC(=S)Nc1ccc(OCc2nc3ccccc3s2)cc1,–,–,–,16.4µM,23.1µM,·
O=S1(=O)CCO[C@H]2Cc3ccccc3[C@H]2N1Cc1ccccc1F,–,–,–,23µM!,?,·
O/C(=C\c1ccc2ccccc2n1)c1ccc(O)cc1O,–,–,–,–,–,–
COc1ccc(CCNC(=O)CCCCCN2C(=O)[C@@H]3Cc4ccccc4CN3C2=O)cc1OC,–,–,–,20.6µM,?,–
CCCCc1c(C)c(C#N)c2nc3ccccc3n2c1Nc1c(C)n(C)n(-c2ccccc2)c1=O,–,–,–,23µM,16µM,–
COc1cccc(CNc2nc3cc(-c4ccc(OC)cc4C)sc3c(=O)n2C)c1,–,?,–,?,?,·
CCCNC(=S)N1CCN(c2nc(-c3ccc(C)cc3)cs2)CC1,–,?,–,?,?,·
